Inconclusive results are not listed. Active and inactive are the calls of the source. The calls were made as follows, unless noted: active = hit-call score of the fitted dose curve at least 0.9, where 1 is the maximum; inactive = score below 0.9.
Legend:
[1] = read-out: Monocyte Chemoattractant Protein-1 (MCP1), CCL2 (gene 6347); test: BSK_LPS_MCP1: BioMAP Diversity Plus: LPS Assay for Monocyte Chemoattractant Protein-1 (MCP1) Biomarker Activity (AID 2283081); conditions: primary human HUVEC with PBMC; actives raise or lower the signal
How it was run: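 Values derive from bidirectional fitting against DMSO of ELISA-measured MCP-1 in a human primary endothelial and mononuclear cell co-culture, 24 h after chemical addition under LPS activation.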

[2] = BSK_LPS_PGE2: BioMAP Diversity Plus: LPS Assay for Prostaglandin E2 (PGE2) Biomarker Activity (AID 2283082); conditions: primary human HUVEC with PBMC; actives raise or lower the signal;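 as to AC50: secreted prostaglandin E2 measured by ELISA in LPS-stimulated co-culture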
How it was run: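 LPS-activated HUVEC/PBMC co-culture; cmpd dosed, 24 h; PGE2 by ELISA; bidirectional fit vs DMSO; SRB (0.1%, TCA-fixed, 560 nm) in parallel plates for overt cytotox.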

[3] = read-out: Macrophage colony-stimulating factor (MCSF), CSF1 (gene 1435); test: BSK_LPS_MCSF: BioMAP Diversity Plus: LPS Assay for Macrophage colony-stimulating factor (MCSF) Biomarker Activity (AID 2283083); conditions: primary human HUVEC with PBMC; actives raise or lower the signal
How it was run: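 Bidirectional fit versus DMSO of ELISA-measured M-CSF in co-cultured human umbilical vein endothelial cells and PBMC, sampled 24 h after dosing.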

[4] = read-out: Tissue Factor, F3 (gene 2152); test: BSK_LPS_TissueFactor: BioMAP Diversity Plus: LPS Assay for Tissue Factor Biomarker Activity (AID 2283084); conditions: primary human HUVEC with PBMC; actives raise or lower the signal
How it was run: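 Read-out: CD142 ELISA, 24 h. System: LPS-driven human endothelial/PBMC co-culture. Analysis: up- or down-signal fitted against DMSO.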

[5] = read-out: Tumor necrosis factor (Homo sapiens) (UniProt P01375); test: BSK_LPS_TNFa: BioMAP Diversity Plus: LPS Assay for Tumour Necrosis Factor alpha (TNFa) Biomarker Activity (AID 2283085); conditions: primary human HUVEC with PBMC; actives raise or lower the signal
How it was run: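 Read-out is ELISA of TNFa in primary human endothelial cell–PBMC co-cultures at 24 h after compound. Activity in either direction was fitted against DMSO.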

[6] = read-out: Vascular cell adhesion molecule 1 (VCAM1), VCAM1 (gene 7412); test: BSK_LPS_VCAM1: BioMAP Diversity Plus: LPS Assay for Vascular cell adhesion molecule 1 (VCAM1) Biomarker Activity (AID 2283086); conditions: primary human HUVEC with PBMC; actives raise or lower the signal
How it was run: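 HUVEC + PBMC co-culture, LPS system; compound 24 h; VCAM-1 by ELISA; bidirectional fit vs DMSO control; parallel SRB (0.1%, TCA-fixed, 560 nm) for cytotoxicity.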

CD38, CD38 (gene 952) = test: BSK_SAg_CD38: BioMAP Diversity Plus: SAg Assay for CD38 Biomarker Activity (AID 2283087); conditions: primary human HUVEC with PBMC; actives raise or lower the signal
How it was run: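 Human HUVEC plus PBMC co-culture stimulated with superantigen; CD38 measured by ELISA 24 h after chemical dosing. Fluorescence read-out, bidirectional fit against DMSO; cytotoxicity tracked in parallel by SRB and Alamar Blue.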

CD40, CD40 (gene 958) = test: BSK_SAg_CD40: BioMAP Diversity Plus: SAg Assay for CD40 Biomarker Activity (AID 2283088); conditions: primary human HUVEC with PBMC; actives raise or lower the signal
How it was run: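 Endpoint derived by fitting increases or decreases versus DMSO controls. CD40 is detected by fluorescence ELISA in a human vascular co-culture of endothelium and PBMC at 24 h.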

[7] = read-out: Monocyte Chemoattractant Protein-1 (MCP1), CCL2 (gene 6347); test: BSK_SAg_MCP1: BioMAP Diversity Plus: SAg Assay for Monocyte Chemoattractant Protein-1 (MCP1) Biomarker Activity (AID 2283090); conditions: primary human HUVEC with PBMC; actives raise or lower the signal
How it was run: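 MCP-1 levels in the endothelial–PBMC SAg co-culture were quantified by ELISA at 24 h post-dosing; both increases and decreases versus DMSO scored. Cytotoxicity monitored by SRB total protein in parallel cultures.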

[8] = read-out: E-selectin (Homo sapiens) (UniProt P16581); test: BSK_SAg_Eselectin: BioMAP Diversity Plus: SAg Assay for Eselectin Biomarker Activity (AID 2283091); conditions: primary human HUVEC with PBMC; actives raise or lower the signal
How it was run: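 Endpoint values derive from bidirectional fitting relative to DMSO, using ELISA-measured E-selectin in a human vascular co-culture (umbilical vein endothelium plus PBMC) sampled 24 h after dosing.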

[9] = BSK_SAg_PBMCCytotoxicity: PBMC Cytotoxicity Assessment in the BioMAP Diversity Plus: SAg Assay (AID 2283093); conditions: primary human HUVEC with PBMC;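 also: PBMC viability measured as Alamar Blue reduction fluorescence at 546/580 nm; fitted both ways against DMSO so a hit may be loss or gain of signal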;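 as to AC50: PBMC superantigen activated with SEB plus TSST-1 one hour after compound addition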
How it was run: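 HUVEC/PBMC co-culture; PBMC exposed to chemical 1 h before SEB and TSST-1 activation (20 ng/mL each), incubated 90 h, then Alamar Blue 6 h, fluorescence 546/580 nm. Bidirectional fit versus DMSO baseline.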

[10] = read-out: Interleukin-8 (IL8), CXCL8 (gene 3576); test: BSK_SAg_IL8: BioMAP Diversity Plus: SAg Assay for Interleukin-8 (IL8) Biomarker Activity (AID 2283094); conditions: primary human HUVEC with PBMC; actives raise or lower the signal
How it was run: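 ELISA read-out of IL-8 in a primary human vascular co-culture (umbilical vein endothelium plus PBMC), taken 24 h after compound addition. Values derive from bidirectional fits against DMSO negative controls.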

[11] = BSK_SAg_Proliferation: Cell Proliferation Assessment in the BioMAP Diversity Plus: SAg Assay (AID 2283095); conditions: primary human HUVEC with PBMC;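 also: relative cell number as total protein by SRB absorbance in sub-confluent culture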
How it was run: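 Cells (endothelium plus PBMC, human primary) were dosed with chemical, cultured 96 h, fixed in 10% TCA and stained with 0.1% SRB. Absorbance at 560 nm gave relative protein, fitted bidirectionally relative to DMSO.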

[12] = BSK_SAg_SRB: Viability Assessment in the BioMAP Diversity Plus: SAg Assay (AID 2283096); conditions: primary human HUVEC with PBMC;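 also: cells read one day after compound addition; hits may be either gain or loss of signal compared with DMSO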
How it was run: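 Human umbilical vein endothelial cells co-cultured with PBMC, read 24 h after compound dosing. Total protein measured by sulforhodamine B staining (0.1% SRB after 10% TCA fixation, absorbance 560 nm); bidirectional fit versus DMSO baseline.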

[13] = biological target: human CYP1A1, CYP1A1 (gene 1543) (UniProt P04798); test: NVS_ADME_hCYP1A1: NovaScreen (NVS) CYP450-related Enzyme Activity (ADME) Assay for human CYP1A1 (AID 2283100; active = hit-call score of the fitted dose curve at least 0.9, where 1 is the maximum)
Chain of human CYP1A1, CYP1A1 (gene 1543) (P04798 whole entry, looked up): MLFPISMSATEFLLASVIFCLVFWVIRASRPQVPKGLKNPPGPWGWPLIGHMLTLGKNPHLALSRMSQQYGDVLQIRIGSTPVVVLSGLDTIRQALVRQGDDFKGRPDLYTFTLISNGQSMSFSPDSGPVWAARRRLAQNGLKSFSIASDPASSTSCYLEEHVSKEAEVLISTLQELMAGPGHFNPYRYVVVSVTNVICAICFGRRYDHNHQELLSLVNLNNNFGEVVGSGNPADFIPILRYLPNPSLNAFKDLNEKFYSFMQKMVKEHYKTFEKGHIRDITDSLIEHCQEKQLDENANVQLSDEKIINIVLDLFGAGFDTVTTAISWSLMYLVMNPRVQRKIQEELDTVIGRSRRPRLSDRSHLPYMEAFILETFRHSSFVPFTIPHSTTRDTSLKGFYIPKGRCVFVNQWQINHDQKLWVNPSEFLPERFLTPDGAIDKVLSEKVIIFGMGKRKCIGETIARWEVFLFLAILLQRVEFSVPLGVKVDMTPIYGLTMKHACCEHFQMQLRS
How it was run: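 Inhibition of recombinant CYP1A1 turnover was assessed fluorometrically in a biochemical format 1 h after compound exposure. Testing began at 10 uM in duplicate and progressed to concentration series reaching 20 uM, with on-plate positive and negative controls.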

[14] = biological target: human CYP2B6, CYP2B6 (gene 1555) (UniProt P20813); test: NVS_ADME_hCYP2B6: NovaScreen (NVS) CYP450-related Enzyme Activity (ADME) Assay for human CYP2B6 (AID 2283101; active = hit-call score of the fitted dose curve at least 0.9, where 1 is the maximum)
Chain of human CYP2B6, CYP2B6 (gene 1555) (P20813 whole entry, looked up): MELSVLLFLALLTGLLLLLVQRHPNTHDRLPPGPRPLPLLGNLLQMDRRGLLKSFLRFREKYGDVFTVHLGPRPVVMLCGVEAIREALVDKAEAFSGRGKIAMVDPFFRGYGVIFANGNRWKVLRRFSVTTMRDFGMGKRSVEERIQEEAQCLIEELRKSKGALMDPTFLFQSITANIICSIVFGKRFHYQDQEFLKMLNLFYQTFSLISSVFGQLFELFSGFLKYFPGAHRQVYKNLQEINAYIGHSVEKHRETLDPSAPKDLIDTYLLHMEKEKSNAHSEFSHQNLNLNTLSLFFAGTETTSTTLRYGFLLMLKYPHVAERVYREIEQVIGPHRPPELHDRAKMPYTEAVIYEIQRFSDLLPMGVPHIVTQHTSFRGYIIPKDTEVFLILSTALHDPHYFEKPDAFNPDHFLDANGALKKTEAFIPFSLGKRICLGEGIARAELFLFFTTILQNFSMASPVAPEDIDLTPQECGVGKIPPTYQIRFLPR
How it was run: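 Recombinant protein, specific fluorescent substrate, read at 1 h post-dosing. Primary: single 10 uM, duplicate; follow-up: concentration series. Activity = signal loss vs acetonitrile baseline, with positive and negative controls on every plate.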

[15] = biological target: human CYP1A2, CYP1A2 (gene 1544) (UniProt P05177); test: NVS_ADME_hCYP1A2: NovaScreen (NVS) CYP450-related Enzyme Activity (ADME) Assay for human CYP1A2 (AID 2283102; active = hit-call score of the fitted dose curve at least 0.9, where 1 is the maximum;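 also: fluorescence from turnover of a fluorogenic substrate by recombinant insect-cell CYP1A2; potency for inhibition since loss of fluorescence marks reduced CYP1A2 activity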)
Chain of human CYP1A2, CYP1A2 (gene 1544) (P05177 whole entry, looked up): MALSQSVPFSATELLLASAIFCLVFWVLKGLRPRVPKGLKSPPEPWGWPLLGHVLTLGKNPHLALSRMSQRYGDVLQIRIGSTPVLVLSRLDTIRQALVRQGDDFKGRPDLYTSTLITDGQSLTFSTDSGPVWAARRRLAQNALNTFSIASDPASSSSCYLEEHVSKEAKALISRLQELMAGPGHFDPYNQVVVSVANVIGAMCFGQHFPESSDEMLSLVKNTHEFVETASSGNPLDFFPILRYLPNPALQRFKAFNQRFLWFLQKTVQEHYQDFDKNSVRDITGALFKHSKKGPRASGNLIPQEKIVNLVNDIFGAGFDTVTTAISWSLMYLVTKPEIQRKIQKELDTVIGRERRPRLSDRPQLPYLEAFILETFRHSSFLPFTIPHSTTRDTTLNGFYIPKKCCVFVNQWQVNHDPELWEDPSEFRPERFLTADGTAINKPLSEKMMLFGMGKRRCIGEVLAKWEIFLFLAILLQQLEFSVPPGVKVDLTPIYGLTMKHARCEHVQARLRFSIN
How it was run: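 Inhibition scored as decrease in fluorescent product versus acetonitrile negative control. Enzyme: insect-cell recombinant human CYP1A2, substrate-specific, cell-free. Reading at 0.5 h; 10 uM duplicate initial screen with positive and negative controls on every plate.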

[16] = read-out: Monokine induced gamma interferon (MIG), CXCL9 (gene 4283); test: BSK_SAg_MIG: BioMAP Diversity Plus: SAg Assay for Monokine induced gamma interferon (MIG) Biomarker Activity (AID 2283092); conditions: primary human HUVEC with PBMC; actives raise or lower the signal
How it was run: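 Measures CXCL9 protein by ELISA in a human vascular primary-cell co-culture (umbilical vein endothelium with PBMC) 24 h after chemical addition. Activity is scored up or down from the DMSO control.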

Measured: AC50

Chain of Tumor necrosis factor (Homo sapiens) (P01375 whole entry, looked up): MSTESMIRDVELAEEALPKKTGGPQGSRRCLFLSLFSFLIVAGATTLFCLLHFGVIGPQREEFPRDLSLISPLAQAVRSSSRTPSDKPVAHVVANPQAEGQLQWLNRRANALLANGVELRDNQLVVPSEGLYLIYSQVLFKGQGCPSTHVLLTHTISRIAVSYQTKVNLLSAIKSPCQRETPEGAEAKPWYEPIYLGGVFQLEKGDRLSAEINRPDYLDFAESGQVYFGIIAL
Chain of E-selectin (Homo sapiens) (P16581 whole entry, looked up): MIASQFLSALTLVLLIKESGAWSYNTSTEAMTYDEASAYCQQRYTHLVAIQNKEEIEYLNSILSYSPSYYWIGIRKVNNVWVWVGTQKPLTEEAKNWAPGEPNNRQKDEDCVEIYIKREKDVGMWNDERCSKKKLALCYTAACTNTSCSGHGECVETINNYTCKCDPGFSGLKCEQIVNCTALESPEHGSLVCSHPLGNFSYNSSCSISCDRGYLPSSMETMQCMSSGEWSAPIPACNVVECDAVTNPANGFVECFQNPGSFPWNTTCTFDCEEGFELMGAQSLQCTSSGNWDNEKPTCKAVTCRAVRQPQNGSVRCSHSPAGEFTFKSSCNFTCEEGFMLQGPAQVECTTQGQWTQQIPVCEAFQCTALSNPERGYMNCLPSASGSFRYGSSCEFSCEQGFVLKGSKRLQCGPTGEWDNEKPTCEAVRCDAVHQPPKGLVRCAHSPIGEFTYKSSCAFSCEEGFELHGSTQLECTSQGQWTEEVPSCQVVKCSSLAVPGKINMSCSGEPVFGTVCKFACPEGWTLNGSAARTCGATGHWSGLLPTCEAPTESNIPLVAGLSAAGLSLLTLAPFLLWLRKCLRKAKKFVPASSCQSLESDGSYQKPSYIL

[Cl-].[Cl-].[Hg+2]
inactive: [1] | [2] | [7] | [10] | [12]
active: [3] 31.7 µM | [4] 32.9 µM | [5] 33 µM | [6] 28.2 µM | CD38, CD38 (gene 952) 36.6 µM | CD40, CD40 (gene 958) 32 µM | [8] 20 µM | [9] 31 µM | [11] 22.7 µM | [13] 14.3 µM | [14] 9.16 µM | [15] 0.998 µM

CCOC(=O)[C@]1(c2ccccc2)Oc2ccccc2[C@@H]1N
active: CD38, CD38 (gene 952) 36.2 µM | [7] 30.1 µM | [9] 24.3 µM | [11] 31.3 µM | [14] 0.269 µM | [15] 5.07 µM
not listed: [8] | [16]
inactive: all other assays above

CNC(=O)Oc1cccc2c1OC(C)(C)C2
not listed: [13] | [14] | [15] | [16]
inactive: all other assays above

O=C(N[C@H](c1ccccc1)[C@@H]1CN2CCC1CC2)c1c(Cl)ccc(C(F)(F)F)c1Cl
active: [2] 4.3 µM | [6] 17.7 µM | CD38, CD38 (gene 952) 29.7 µM | [9] 14.7 µM | [10] 20.2 µM | [11] 29.7 µM
not listed: [13] | [14] | [15] | [16]
inactive: all other assays above

Nc1ccc(Cl)cc1N
active: [2] 10 µM | [3] 2.96 µM | [6] 3.62 µM | CD38, CD38 (gene 952) 6.44 µM | [7] 3.7 µM | [8] 8.35 µM | [15] 7.31 µM
not listed: [13] | [14] | [16]
inactive: all other assays above

c1ccc2c(c1)-c1cccc3cccc-2c13
active: [5] 4.36 µM | CD40, CD40 (gene 958) 31.2 µM | [10] 32.2 µM | [12] 29.5 µM | [15] 7.21 µM
not listed: [8] | [13] | [14]
inactive: all other assays above
